Source: PubChem BioAssay
This is a sample that favours compounds with a hit; in the whole collection about 15% have one here.
Sm TGR block: inhibitors of Schistosoma mansoni thioredoxin glutathione reductase; Q962Y6; purified TGR, DTNB reduction, TNB absorbance 405 nm; Potency, µM (series often up to 114 µM), for inactives: top-dose activity change, negative = inhibition, actives largely listed as inhibitors; 360,000 tested, 3% active; note: potency is the fitted concentration of half-maximal effect; % is set by controls: 0 for no effect and ±100 for the full control effect; nearly all actives have a fitted effect of over 60% in size
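TGR 20 nM + NADPH 100 uM (dispensed conc.), cpd preinc 15 min RT; start with NADPH (500 uM addition) then DTNB (15 mM addition). Kinetic TNB absorbance, 405 nm filter. Four-parameter Hill fit across titration.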
HCV inh: HCV inhibition; 340,000 tested, 3.4% active; Potency, µM (highest dose often 41.8 µM), for the others: top-dose activity change, negative = inhibition, most hits filed as inhibitors; Huh7.5.1 HCVcc-Cre infection, luciferase reporter, 44 h; AID 651820; note: potency is the fitted concentration of half-maximal effect; % is set by controls: 0 for no effect and ±100 for the full control effect
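Cells seeded at 1,000/well and cultured 4 h, then compounds added followed by HCVcc-Cre virus (~0.5 moi). After 44 h further culture, luciferase substrate was added, plates held 15 min at room temperature, and luminescence read for 15 sec.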
Pf growth 96h: P. falciparum growth inhibition at 96 hours; P. falciparum luciferase reporter growth, 96 h; Potency, µM (doses to about 28.7 µM), for inactives: at the top dose activity change, negative = inhibition, actives largely listed as inhibitors; 320,000 tested, 6.9% active; note: potency is the fitted concentration of half-maximal effect; % is set by controls: 0 for no effect and ±100 for the full control effect
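Cell-based qHTS: luciferase-tagged P. falciparum in erythrocytes (2% hematocrit, 0.05% parasitemia final) incubated with compounds for 96 hours, 37 C, 5% CO2; luciferase detection reagent then added and luminescence measured.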
SARS PLP yeast: blocks SARS-CoV papain-like protease in a yeast assay. Potency, µM (top dose mostly 32.9 µM), for the others: at the highest dose activity, positive = growth rescue, hits mostly activators. S. cerevisiae expressing SARS-CoV PLpro, growth rescue. 330,000 tested, 0.19% active. AID 485353; calls by dose curve; note: potency is the fitted concentration of half-maximal effect; 0% is about no effect; nearly all actives have a fitted effect of over 55% in size
HCMV antiviral: human cytomegalovirus inhibition. HFF cells, HCMV-luciferase reporter, 72 h; active compounds read low. activity change, negative = inhibition, % at 57.5 µM. 410,000 tested, 4.5% active. AID 1259415; in the data active = activity change below about -60%; inconclusive = no clear call, values can overlap the other calls; inactive = above about -39%; note: % is set by controls: 0 for no effect and ±100 for the full control effect
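Screen run at 2 compound doses on HFFs infected with reporter HCMV, MOI 1 PFU/cell. Luciferase activity from cell lysates at 72 h post infection gave inhibition relative to buffer-only and Salinomycin wells.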
Pf growth 48h: inhibits P. falciparum growth in the first generation, 48 h; P. falciparum luciferase growth in erythrocytes, 48 h; Potency, µM (highest dose often 28.7 µM), inactives show top-dose activity change, negative = inhibition, usual class: inhibitors; 310,000 tested, 5.9% active; AID 504832; note: potency is the fitted concentration of half-maximal effect; % is set by controls: 0 for no effect and ±100 for the full control effect
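In quantitative HTS format, infected erythrocytes bearing luciferase-reporter parasites were treated for a single generation at 37 C. Luminescence after adding detection reagent served as the growth measure.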
The depositor's hits bear a star; ? = inconclusive; / = not tested or not shown; + = active, no number; ! = not confirmed by another sample; [ ] = dose if it differs, or a comment. Unless noted, calls come from the whole dose curve; as a rule, active = well fitted curve in the direction sought with a large enough effect; inconclusive = small, poorly fitted or top-dose-only effect, or another doubt; inactive = no such curve, though single readings can be large; an effect the other way counts as inactive or inconclusive.

SMILES | Sm TGR block | HCV inh | Pf growth 96h | SARS PLP yeast | HCMV antiviral | Pf growth 48h
CC(C)(C)OC(=O)NN1CC(=O)N2[C@@H](Cc3c([nH]c4ccccc34)C2(C)C)C1=O | 0% | -3% | 6% | 0% | / | 1%
COc1ccc(-n2c(C)cc(/C=N/Nc3nc(N4CCOCC4)nc(N4CCOCC4)n3)c2C)cc1 | -17% | -29% | ? | 15% | -33 | ?
COc1cccc(/C=C2/Oc3ccccc3N(CC(=O)NCC3CCCO3)C2=O)c1 (stereo unspecified) | -1% | ? | -21% | 6% | / | ?
CCOc1ccccc1C(=O)Nc1nccs1 | 0% | 5.6µM* | 6.6µM* | 2% | 9 | 10%
C/C(CC(=O)NCc1ccccc1)=N\NC(N)=S | -4% | 8% | ? | 29% | -16 | ?
CC[N+](C)(CC)CCOC(=O)C1c2ccccc2Oc2ccccc21 | -4% | 7% | 10µM*! | -2% | 17 | 10µM*!
Cc1oc(/C=N/NC(=O)CN(c2ccccc2Br)S(C)(=O)=O)cc1Br | 45µM* | -8% | 72% | -1% | -14 | -5%
O=C(CN1C(=O)C2CC=CCC2C1=O)Nc1ccc(S(=O)(=O)Nc2nccs2)cc1 (stereo unspecified) | 6% | 10% | -6% | -5% | -18 | 82%
c1ccc2c(c1)OCC(c1csc3ncnc(N4CCOCC4)c13)O2 (stereo unspecified) | 8% | -12% | / | 3% | -60* | -27%
O=C(Nc1nccs1)NC1CCCCC1 | -31% | 15% | 12% | 1% | 36 | 2.9µM*
COC(=O)C1=C(C)NC(=O)/C1=C\c1cc(C)n(-c2ccc(F)cc2)c1C | / | -3% | ? | 0% | 9 | 8%
CC(C)NC(=O)NS(=O)(=O)c1cnccc1NC1CC2CCC1C2 (stereo unspecified) | 0% | 8% | -10% | -6% | -22 | 1%
O=C(Nc1ccc(Cl)cc1)Nc1ccccc1Sc1ncc([N+](=O)[O-])s1 | 4.5µM* | -18% | 40% | -10% | ? | 2.6µM*
CC(=O)OCC(=O)c1c[nH]c2ccccc12 | 7% | 8% | 0% | -10% | 58 | 18%
Cn1cc(CCC(=O)NCc2ccc(Cl)cc2)c2ccccc21 | 5% | -4% | 40% | -1% | -24 | 5%
O=C(N/N=C/c1ccccc1OCc1ccccc1)c1cccnc1 | -11% | 1% | 44% | -23% | -25 | 3%
CC(=O)Nc1ccc(S(=O)(=O)N(Cc2ccccc2)Cc2ccccc2)cc1 | 11% | / | / | / | -61* | /
CC1=C([N+](=O)[O-])C(c2ccc(Cl)cc2)NC(=O)N1 (stereo unspecified) | 6% | -1% | ? | 7% | -11 | -173%
COc1ccc(C(=O)NCCCn2nc(C)cc2C)cc1S(=O)(=O)N1CCOCC1 | -3% | 16% | -4% | -1% | -36 | -19%
Cc1cc(C)nc(NC(N)=NC2CCCCC2)n1 | -10% | ? | -7% | 13% | 11 | ?
Nc1ccc(-c2nc3cc(N)ccc3o2)cc1 | -11% | 9% | -18% | -3% | 150 | 48%
Cc1ccc(C)c2sc(N3CCN(C(=O)c4ccco4)CC3)nc12 | 56µM* | / | / | / | 2 | /
CCC(C)C(N)C(=O)O (stereo unspecified) | / | / | -7% | / | / | -4%
Cc1cc(N2CCCCC2)nc(SCc2ccc(C#N)cc2)n1 | 15% | ? | / | -9% | -22 | 15µM*
CCCCN(C)CCNC(=O)C1CCCN(S(=O)(=O)c2ccc3c(c2)oc(=O)n3C)C1 (stereo unspecified) | 0% | / | / | / | 4 | /
SMILES | Sm TGR block | HCV inh | Pf growth 96h | SARS PLP yeast | HCMV antiviral | Pf growth 48h
COc1ccc(C(O)C(CN2CCOCC2)c2ccccc2)cc1F (stereo unspecified) | -4% | 0% | ? | 5% | -8 | 6.6µM*
O=C(N/N=C/c1cccnc1)c1ccccc1OCc1ccc(Cl)cc1 | 2% | / | -20% | -9% | / | ?
CCCC/C=C/C(NC(=O)c1ccc(-c2ccccc2)cc1)c1ccccc1 (stereo unspecified) | / | 11% | / | / | -19 | /
FC(F)(F)c1ccc2c(c1)ncn2C1CCN(Cc2nnnn2C2CCCCC2)CC1 | -7% | ? | -1% | -1% | 17 | 4.1µM*
CCn1ncc(CN2CCC(C(=O)Nc3cccc(-c4cccc(F)c4)c3)CC2)c1C | -14% | ? | 78% | -1% | ? | ?
O=c1[nH]c(CN2CCN(c3ccc(O)cc3)CC2)nc2scc(-c3ccc(Cl)cc3)c12 | / | 6.3µM* | ? | -4% | ? | 3.7µM*
CCN(CC)CCCOc1ccc(Cl)c(Cl)c1 | 7% | ? | ? | -24% | 8 | -7%
CCc1nc(Nc2ccc(N3CCN(C(C)=O)CC3)cc2)c2oc3ccccc3c2n1 | -32% | -21% | 32% | -6% | -5 | 10µM*
O=C(CN1CCN(C(c2ccccc2)c2ccccc2)CC1)N1CCN(c2ccccc2)CC1 | -23% | ? | ? | 0% | 13 | 12µM*
CC1(C)NC(=O)N(c2ccc([N+](=O)[O-])c(C(F)(F)F)c2)C1=O | -8% | ? | 7% | / | -8 | 7%
CCCOc1ccc(C(=O)C(c2ccccc2)N2CCOCC2)cc1 (stereo unspecified) | 41% | 5% | -13% | -11% | -16 | -11%
COc1ccc(SC[C@H](Cc2ccccc2)N2CC[C@@H](NC(=O)OCc3ccccc3)CCC2=O)cc1 | 0% | ? | ? | -16% | 6 | 7.4µM*
CC(N=Cc1cc([N+](=O)[O-])ccc1O)c1ccccc1 (stereo unspecified) | -5% | 4% | 20% | -23% | 55 | ?
O=C(Nc1ccc(OC(=O)N2CCCCC2)cc1)N1CCOCC1 | -4% | -13% | 13% | 1% | + | -7%
COc1ccccc1NC(=O)c1ccc(S(=O)(=O)N(C)c2ccccc2)cc1 | 5% | -8% | 12% | 2% | ? | 1%
CCc1nc(N)nc(N)c1-c1ccc(NCCN)c([N+](=O)[O-])c1 | / | / | / | / | -78* | /
O=C(NCc1ccc2c(c1)OCO2)c1ccc(CSCc2ccc(Cl)cc2)o1 | 0% | 6% | -57% | -4% | 27 | 4%
CC(C)(Sc1cc(C(C)(C)C)c(O)c(C(C)(C)C)c1)Sc1cc(C(C)(C)C)c(O)c(C(C)(C)C)c1 | -3% | -11%[8.37 µM] | 1µM* | 17% | 108 | 7.2µM*
COc1ccc(CN2CCNC(=O)C2CC(=O)NCCc2cnccn2)cc1C (stereo unspecified) | -35% | 18% | 15µM* | 2% | 0 | 0%
CCc1ccc(NC(=O)CSc2ccc(-c3ccco3)nn2)cc1 | 20µM* | ? | 32% | -2% | 14 | 2%
COc1ccc(NC(=O)CC(C)C)c([N+](=O)[O-])c1 | 0% | 18% | 0% | 6% | 22 | 31%
